The record followed here is the supplement of paper PMC13380429.

Molecules are shown by their SMILES.

For the experiment, the system named is Vero E6 infected with SARS-CoV-2. Description: morphology score (similarity to uninfected cells); higher = more like uninfected cells. The following applies: 24 h.
Turning to `CN(C)CCCOc1nn(Cc2ccccc2)c2ccccc12` [benzydamine] (10 µM), the morphology score came out at 0.4.
`Nc1nc(N)c(N=O)c(OCC2CCCCC2)n1` (10 µM) returned a morphology score of 0.621.
With `CCCCCNC(=N)N/N=C/c1c[nH]c2ccc(OC)cc12` [tegaserod] (10 µM), the morphology score amounted to 0.0727.
For `CC(CNC(=O)c1cccnc1)NC(=O)c1cccnc1` (stereo unspecified) [nicaraven] (10 µM) the value was -0.02; for `Cc1c(C(=O)NN2CCCCC2)nn(-c2ccc(Cl)cc2Cl)c1-c1ccc(Cl)cc1` [rimonabant] (10 µM), 0.17; for `C[C@H]1O[C@@H](O[C@H]2[C@@H](O)C[C@H](O[C@H]3[C@@H](O)C[C@H](O[C@H]4CC[C@@]5(C)[C@H](CC[C@@H]6[C@@H]5C[C@@H](O)[C@]5(C)[C@@H](C7=CC(=O)OC7)CC[C@]65O)C4)O[C@@H]3C)O[C@@H]2C)C[C@H](O)[C@@H]1O` [digoxin] (0.833333 µM), -0.256.
As for `Nc1nc(O)c2nc(Br)n([C@@H]3O[C@@H]4COP(=O)(O)O[C@H]4[C@H]3O)c2n1` [8-bromo-cGMP] (10 µM), the figure is 0.0521; as for `CC(C)(CO)c1cc2cc(NC(=O)C3(c4ccc5c(c4)OC(F)(F)O5)CC3)c(F)cc2n1C[C@@H](O)CO` [tezacaftor] (10 µM), -0.0125.
`COc1cc(C(=O)NCc2ccc(OCCN(C)C)cc2)cc(OC)c1OC` [trimethobenzamide] (10 µM) came in with a morphology score of 0.00196.
As for `O=C(O)[C@H](O)c1ccccc1` [mandelic-acid] (10 µM), the figure is -0.0448; as for `CCOc1c2c(c(OCC)c3ccccc13)C(=O)N(c1ccc(CC(=O)NS(=O)(=O)c3ccccc3)cc1)C2` (10 µM), 0.117.
